From PubChem
D2 ag-1 = agonists of human D2 dopamine receptor (beta-arrestin). P14416. DiscoveRx PathHunter D2 beta-arrestin, luminescence, 90 min; 100% = 57 uM dopamine signal. activation, % (concentration not given with the values). 0.084% of 360,000 active; in the data active = activation above about 40%; inconclusive = between about 15% and that limit
Target sequence (P14416 whole entry, looked up): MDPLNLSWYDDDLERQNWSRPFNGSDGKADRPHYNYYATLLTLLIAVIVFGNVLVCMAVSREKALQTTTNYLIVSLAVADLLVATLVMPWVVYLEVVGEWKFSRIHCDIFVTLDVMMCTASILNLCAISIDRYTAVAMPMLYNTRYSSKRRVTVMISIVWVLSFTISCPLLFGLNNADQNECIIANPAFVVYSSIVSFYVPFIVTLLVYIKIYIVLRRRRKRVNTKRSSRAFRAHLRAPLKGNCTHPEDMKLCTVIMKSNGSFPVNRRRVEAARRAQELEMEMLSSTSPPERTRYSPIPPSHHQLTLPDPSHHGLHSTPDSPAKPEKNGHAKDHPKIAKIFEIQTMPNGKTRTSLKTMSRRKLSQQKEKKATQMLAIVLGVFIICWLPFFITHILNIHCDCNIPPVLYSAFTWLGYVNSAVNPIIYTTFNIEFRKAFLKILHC
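DiscoveRx PathHunter D2 beta-arrestin cells (2,100/well) attached overnight, then compound-stimulated 90 min at 37 C in HBSS/10 mM HEPES/0.1% Tween-20 buffer; beta-galactosidase complementation read by luminescence after 1 h at ambient temperature. Dopamine 57 uM final (EC100) as control.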
D2 ag-2 = agonists of human D2 dopamine receptor | AID 485358 | P14416 | activation, % at 2 µM | 0.53% of 340,000 active | HEK293 T-REx D2 cells, calcium flux agonist mode;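 active = activation over 3 SD above normal in the single-dose calcium agonist read, cut at about 30% in these data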
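Calcium-flux readout, 1 cycle/sec over 180 s following compound pin transfer, in inducible HEK293 Trex D2 cells (force-coupled); dopamine controls included. Positive calcium responses during this window marked compounds as potential agonists.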
D2 PAM-1 = positive allosteric modulators of human D2 dopamine receptor; 0.34% of 340,000 active; potentiation, % at 10 µM; P14416; AID 485347; HEK293 T-REx D2, calcium flux, EC20 dopamine potentiation;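 active = potentiation over 3 SD above the plate norm, cut at about 30% in these data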
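Calcium flux readout, no-wash dye, 1 read/s. Inducible HEK293 Trex D2 line, overnight 30 C. Compound alone 180 s (agonist flags), then EC20 dopamine, another 180 s to score potentiation.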
D2 PAM-2 = potentiates the human D2 dopamine receptor allosterically; P14416; DiscoveRx D2 beta-arrestin cells, luminescence, 90 min; 100% = 57 uM dopamine signal; potentiation, % (test concentration not listed); 0.23% of 360,000 active; AID 624464; in the data active = potentiation above about 50%; inconclusive = mostly about 30% to 49%
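PathHunter beta-arrestin assay in DiscoveRx D2 cells. Compounds were added with an EC20 of dopamine (50 nM final) for 90 min at 37 deg C. Luminescence was read 1 h after detection reagent, with 57 uM dopamine as the EC100 control.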
D2 antagonist = antagonizes the human D2 dopamine receptor; P14416; HEK293 TREx D2 cells, calcium flux, dopamine EC80; inhibition, % at 10 µM; 2% of 340,000 active; in the data active = inhibition above about 30%; inactive = below that, where a call was filed
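Tetracycline-induced HEK293 TREx cells expressing D2 receptor forced-coupled to calcium signalling, loaded with no-wash calcium dye. Compounds added and calcium flux read 180 s, then dopamine added at EC80 and read a further 180 s.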
Hits are given with their value; i = inactive; ? = inconclusive; nt = no result given; ! = a repeat was not active. In the library only some 2.4% were active in any assay of this set; here they are far more common.

SMILES	D2 ag-1	D2 ag-2	D2 PAM-1	D2 PAM-2	D2 antagonist
COc1cccc(C(=O)NC(=S)Nc2ccc(N3CCCC3)cc2)c1	i	i	i	i	57
CCOP(=O)(c1ccccc1)c1nc(-c2ccc(F)cc2)oc1N1CCCCC1 (stereo not given)	i	i	i	i	32
CSc1ccc(NC(=O)C(C)N2CCN(C)CC2)cc1 (stereo not given)	i	i	i	i	i
CCSc1nnc(NC(=O)c2csc3c2CCC(C)C3)s1 (stereo not given)	i	nt	nt	i	nt
O=C(CSc1ccc(-c2ccccc2)nn1)Nc1ccc2c(c1)OCCO2	i	i	i	i	32.1
Cc1c(NC(=O)COc2ccc3ccccc3c2)c(=O)n(-c2ccccc2)n1C	i	i	34.7	i	i
COc1cc(OC)c(C2=Nc3ccc(Br)cc3C(c3ccccc3)N2CC(=O)NN)cc1OC (stereo not given)	i	i	i	i	78.5
COc1ccc(C)cc1S(=O)(=O)Nc1ccc(F)c(Cl)c1	i	i	i	i	32
Cc1cccnc1NC(=O)CSc1ccc2c(c1)OCCO2	i	i	i	i	32.1
O=C(C1CCCC1)N1CCN=C1SCc1cccc([N+](=O)[O-])c1	i	i	i	i	i
CCOc1ccc(C(=O)NCC(c2cccs2)N(C)C)cc1OCC (stereo not given)	i	i	i	i	50.8
O=C(NCC1CCCO1)c1cc(S(=O)(=O)Nc2ccc(Br)cc2)ccc1Cl (stereo not given)	i	i	i	i	53
CC(C)NC(=O)c1ccc(NC(=O)CC2SC(N3CCCC3)=NC2=O)cc1 (stereo not given)	i	i	i	i	i
CCC(=O)Nc1ccc2c(c1)nc(CCN1CCCCC1)n2C	i	i	i	i	i
COc1ccc(N2CCN(C(=O)Cc3ccc(S(=O)(=O)N4CCOCC4)s3)CC2)cc1	i	i	i	i	i
Cc1ccccc1CCNC(=O)c1cc2cc(S(=O)(=O)N3CCCCC3)ccc2n1C	nt	i	i	nt	nt
Cc1ccc2c(=O)cc(C(=O)Nc3ccc(S(=O)(=O)N4CCCCCC4)cc3)oc2c1C	nt	i	i	nt	nt
O=C(CSC1=NS(=O)(=O)c2cc(F)ccc2N1)NCCc1ccccc1	i	36	i	i	i
Cc1c(C#N)c(N)c(C(=O)c2ccccc2)n1Cc1ccccc1	i	i	i	i	i
CCOC(=O)C1CCCN(C(=S)NC2CCCCC2)C1 (stereo not given)	i	nt	nt	i	nt
c1cc2c3c(cccc3c1)NC1(CCC3(CC1)Nc1cccc4cccc(c14)N3)N2	i	i	i	71	i
O=C(CSc1nc2ccc(N3CCOCC3)cc2c(=O)n1CCc1ccccc1)NCC1CCCO1 (stereo not given)	i	i	nt	i	40.6
COc1ccc(OC)c(-c2cc(C(=O)NCc3cccs3)no2)c1	i	i	i	i	i
COc1ccc(C(=O)NCCSCc2cccc(Cl)c2)cc1OC	i	i	i	i	32.0
Cc1cc(C)c(NC(=O)COC(=O)c2cccc3c2C(=O)c2ccccc2C3=O)c(C)c1	i	i	i	55	i
SMILES	D2 ag-1	D2 ag-2	D2 PAM-1	D2 PAM-2	D2 antagonist
COc1cc(/C=C2\SC(c3ccc(C)cc3)=NC2=O)ccc1O	i	i	i	i	32.1
CCOC(=O)C(=O)Nc1ccc(S(=O)(=O)Nc2nccc(C)n2)cc1	i	nt	nt	i	nt
COc1cc(NC(=O)CCn2c(=O)oc3ccccc32)cc(OC)c1OC	i	i	34!	i	i
Cc1ccc(NC(=O)CSc2nccn2Cc2ccco2)cc1Cl	nt	i	i	nt	nt
Cc1ccc(C(=O)Nc2ccc3c(c2)C(=O)N(C)C3=O)c(C)c1	i	i	i	i	i
Cc1ccc(CN2C3CCCC2CC(NC(=O)c2ccc(C)cc2)C3)cc1 (stereo not given)	i	i	i	i	74
O=C(O)C1C2CCC(C2)C1C(=O)NCCc1ccccc1 (stereo not given)	i	36	i	i	i
Cc1cc(CN2CCCC(C(=O)Nc3cccc(-n4cccn4)c3)C2)cc(C)c1O (stereo not given)	i	i	i	i	38.0
Cc1ccc(/C=N/NC(=O)CSc2nnc(-c3ccc(Cl)cc3)n2-c2ccc(Cl)cc2)o1	i	i	i	83.5	i
CC(C)OC(=O)c1cc2c(ccn2C)n1CC(=O)N1CCC(Cc2ccccc2)CC1	i	i	105	i	i
COc1ccc(S(=O)(=O)/C(C#N)=C/Nc2ccccc2F)cc1	i	i	i	i	40
CCN(CC)c1ccc(NC2=C(Cl)C(=O)c3ccccc3C2=O)cc1	i	i	i	60	i
O=C(c1ccccc1)c1ccc(O)cc1O	i	i	i	i	i
O=C(CCc1nc2ccccc2c(=O)[nH]1)Nc1cccc(S(=O)(=O)N2CCOCC2)c1	i	i	i	i	i
CN1CCN(c2nc(C#N)cc(-c3ccccc3)n2)CC1	i	i	i	i	i
O=C(CCN1C(=O)S/C(=C\c2ccccc2)C1=O)N1CCCCC1	i	i	i	i	35.0
Clc1ccc(Cl)c(OCCCCN2CCCCC2)c1	i	i	i	i	86
O=C1CCCN2N=C(SCC(=O)N3N=C(c4ccc(Br)cc4)CC3c3ccc(F)cc3)SC2=N1 (stereo not given)	i	i	i	i	i
O=C(COc1ccc(Cl)cc1)NCCNC(=O)c1ccccn1	i	i	i	i	i
CCc1ccc(CN(Cc2ccco2)c2cnc(S(C)(=O)=O)nc2C(=O)Nc2c(C)cccc2C)cc1	nt	i	i	nt	nt
Cc1cccc(C)c1N1C(=O)c2cccc([N+](=O)[O-])c2C1=O	i	i	i	82.7	i
Cc1ccccc1NC(=O)c1c(O)c2cccc3c2n(c1=O)CCC3	nt	i	i	nt	46.5
CN(C)S(=O)(=O)c1cccc(NC(=S)N2CCc3ccccc32)c1	i	i	i	i	i
Cc1ccc(-n2nnnc2SCc2ccc(C(=O)O)cc2)cc1C	i	i	i	i	30.3
COc1cc2ccccc2cc1C(=O)N1CCc2ccccc21	i	nt	nt	i	nt
SMILES	D2 ag-1	D2 ag-2	D2 PAM-1	D2 PAM-2	D2 antagonist
CCCc1nc2nc(C)c(NS(=O)(=O)c3ccc(CC(C)C)cc3)c(=O)n2[nH]1	i	i	32!	i	i
Cc1ccc(S(=O)(=O)N(C)C)cc1NC(=S)N1CCc2ccccc21	i	i	i	i	55.3
Cc1nc(SCC(=O)c2cc(C)n(C3CC3)c2C)c2ccccc2n1	i	nt	nt	i	nt
COCCn1c(CCC(=O)O)ccc1-c1cccs1	i	i	i	i	i
O=C(NCC1CCCO1)c1nnc(Cc2ccc(F)cc2)o1 (stereo not given)	i	i	i	i	38.9
O=C1c2ccccc2-c2onc3ccc(NCCCn4ccnc4)c1c23	i	48.7	i	66.5	i
Cc1ccc(S(=O)(=O)N2CCCC2C(=O)NCc2ccncc2)cc1 (stereo not given)	i	i	i	i	i
